Results reported in PubChem BioAssay (NCATS).
Records with an inconclusive call do not appear. Entries that show only a call come without a potency. Values without a mark were called inactive. Calls of active or inactive are those of the source. Calls come from the whole dose curve; as a rule, active = well fitted cell-killing curve with a large enough effect; inconclusive = small, poorly fitted or top-dose-only effect; inactive = no such curve, though single readings can be large or run the other way.

Experiments:
[1] = qHTS of pediatric cancer cell lines to identify multiple opportunities for drug repurposing: Primary screen for Rh30 cells (AID 1347107); note: nearly all actives have a fitted effect of over 75% in size
Method in brief: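 Cells (500-1,000/well) in growth media were settled 5 h at 37 degrees C, then given compounds for 48 h. Viability was read as CellTiter-Glo luminescence. Primary runs used MIPE at 11 points (0.78 nM-46 µM) and NPC at 8 points (0.59 nM-46 µM); follow-ups used 11 points.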

[2] = qHTS of pediatric cancer cell lines to identify multiple opportunities for drug repurposing: Primary screen for Rh41 cells (AID 1347108);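 note: luminescence drop marks cytotoxic hits; nearly all actives have a fitted effect of over 70% in size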
Method in brief: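 Quantitative HTS format: each compound titrated (MIPE 11 points from 0.78 nM, NPC 8 points from 0.59 nM) onto cells plated 5 hours earlier. After 48 h at 37 degrees C, CellTiter-Glo luminescence was recorded.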
Note: series mostly up to about 46 µM.

## CC(C)C(=O)c1c(C(C)C)nn2ccccc12
[1]
  outcome: inactive
[2]
  Potency: inactive

## CC(CN1c2ccccc2Sc2ccccc21)N(C)C (stereo not given)
[1]
  outcome: inactive

## NC(CSCC(=O)O)C(=O)O (stereo not given)
[1]
  outcome: inactive

## O=c1cc[nH]c(=O)[nH]1
[1]
  outcome: inactive
[2]
  Potency: inactive

## CCCn1cnc2c1c(=O)n(CCCCC(C)=O)c(=O)n2C
[1]
  outcome: inactive
[2]
  Potency: inactive

## C[C@@H](O)[C@H](N)C(=O)O
[1]
  outcome: inactive

## CC(C)(C)NCC(O)COc1ccc(NC(=O)NC2CCCCC2)cc1 (stereo not given)
[1]
  outcome: inactive
[2]
  Potency: inactive

## COC(=O)[C@H]1[C@H]2C[C@@H]3c4[nH]c5cc(OC)ccc5c4CCN3C[C@H]2C[C@@H](OC(=O)COc2ccc(OC)cc2)[C@@H]1OC
[1]
  outcome: inactive
[2]
  Potency: inactive

## O=C(O)COc1nn(Cc2ccccc2)c2ccccc12
[1]
  outcome: inactive
[2]
  Potency: inactive

## O=C1O[C@H]([C@@H](O)CO)C(O)=C1O
[1]
  outcome: inactive
[2]
  Potency: inactive

## NC(=O)c1ncn([C@@H]2O[C@H](CO)[C@@H](O)[C@H]2O)n1
[1]
  outcome: inactive

## CCN(CC)CCSC(=O)C(c1ccccc1)c1ccccc1
[1]
  outcome: inactive

## OCC(O)CN1CCN(c2ccccc2)CC1 (stereo not given)
[1]
  outcome: inactive
[2]
  Potency: inactive

## CC[C@@]1(c2ccccc2)NC(=O)N(C)C1=O
[1]
  outcome: inactive
[2]
  Potency: inactive

## N[C@@H](CSSC[C@H](N)C(=O)O)C(=O)O
[1]
  activity change, negative = cytotoxic: 12% [at 0.597 µM]

## Cc1ccc(C(C)C)cc2c(C)ccc1-2
[1]
  outcome: inactive
[2]
  Potency: inactive

## COc1ccccc1O
[1]
  outcome: inactive
[2]
  Potency: inactive

## O=C1O[C@H](CO)[C@@H](O)[C@H](O)[C@H]1O
[1]
  outcome: inactive
[2]
  Potency: inactive

## Cc1cc(CC(=O)O)n(C)c1C(=O)c1ccc(Cl)cc1
[1]
  outcome: inactive
[2]
  Potency: inactive

## Cc1c(Cl)cccc1Nc1ccccc1C(=O)O
[1]
  outcome: inactive
[2]
  Potency: inactive

## Oc1cn2c(n1)Nc1ccc(Cl)c(Cl)c1C2
[1]
  outcome: inactive
[2]
  Potency: inactive

## CC1(C)CO[C@@H](CC(=O)O)CN1
[1]
  outcome: inactive
[2]
  Potency: inactive

## COc1cc2[nH]c(=O)[nH]c(=O)c2cc1OC
[1]
  outcome: inactive

## CCCCc1ncc(/C=C(\Cc2cccs2)C(=O)O)n1Cc1ccc(C(=O)O)cc1
[1]
  outcome: inactive
[2]
  Potency: inactive

## CC[C@H]1CN2CCc3cc(OC)c(OC)cc3[C@@H]2C[C@@H]1C[C@H]1NCCc2cc(OC)c(OC)cc21
[1]
  outcome: inactive

## CC1=C(CC(=O)O)c2cc(F)ccc2/C1=C\c1ccc(S(C)(=O)=O)cc1
[1]
  outcome: inactive
[2]
  Potency: inactive

## Cc1cc2c(cc1S(N)(=O)=O)S(=O)(=O)CCC2
[1]
  outcome: inactive
[2]
  Potency: inactive

## C#CCN(C)Cc1ccccc1
[1]
  outcome: inactive
[2]
  Potency: inactive

## N[C@H](C(=O)O)c1ccc(O)cc1
[1]
  outcome: inactive
[2]
  Potency: inactive

## CN1CCCCC1CCN1c2ccccc2Sc2ccc(S(C)=O)cc21 (stereo not given)
[1]
  outcome: inactive
[2]
  Potency: inactive

## COc1ccc2cc1Oc1cc3c(cc1OC)CC[N+](C)(C)[C@H]3Cc1ccc(cc1)Oc1c(OC)c(OC)cc3c1[C@@H](C2)[N+](C)(C)CC3
[1]
  outcome: inactive

## C[C@H](N)[C@H](O)c1cccc(O)c1
[1]
  outcome: inactive
[2]
  Potency: inactive

## CN(C)CCOC(C)(c1ccccc1)c1ccccn1 (stereo not given)
[1]
  outcome: inactive
[2]
  Potency: inactive

## [Cl][In]([Cl])[Cl]
[1]
  outcome: inactive

## CN1[C@@H]2CC[C@H]1CC(OC(=O)C(O)c1ccccc1)C2 (stereo not given in full)
[1]
  outcome: inactive

## O=C(O)CC(O)C(=O)O (stereo not given)
[1]
  outcome: inactive
[2]
  Potency: inactive

## CC(C(O)c1ccc(O)cc1)N1CCC(Cc2ccccc2)CC1 (stereo not given)
[1]
  outcome: inactive
[2]
  Potency: inactive

## Cc1cccc(C)c1NC(=O)CN(CC(=O)O)CC(=O)O
[1]
  outcome: inactive
[2]
  Potency: inactive

## OCc1cc(C(O)CNCCCCCCOCCCCc2ccccc2)ccc1O (stereo not given)
[1]
  outcome: inactive
[2]
  Potency: inactive

## CCn1cc(C(=O)O)c(=O)c2cnc(N3CCNCC3)nc21
[1]
  outcome: inactive
[2]
  Potency: inactive

## CNC(=O)Oc1ccc2c(c1)[C@]1(C)CCN(C)[C@@H]1N2C
[1]
  outcome: inactive
[2]
  Potency: inactive

## COc1ccc2[nH]c(S(=O)Cc3ncc(C)c(OC)c3C)nc2n1 (stereo not given)
[1]
  outcome: inactive
[2]
  Potency: inactive

## O=c1cc(CO)occ1O
[1]
  outcome: inactive
[2]
  Potency: inactive

## CN(C)CCC=C1c2ccccc2CCc2ccccc21
[1]
  outcome: inactive
[2]
  Potency: inactive

## COc1ccc2c(c1)C(=O)N(CCc1ccc(S(=O)(=O)NC(=O)NC3CCCCC3)cc1)C(=O)C2(C)C
[1]
  outcome: inactive
[2]
  Potency: inactive

## CC1CC(OC(=O)C(O)c2ccccc2)CC(C)(C)N1C (stereo not given)
[1]
  outcome: inactive
[2]
  Potency: inactive

## CC1(C)OC(=O)NC1=O
[1]
  outcome: inactive
[2]
  Potency: inactive

## CS(=O)(=O)c1ccc([C@@H](O)[C@@H](CF)NC(=O)C(Cl)Cl)cc1
[1]
  outcome: inactive
[2]
  Potency: inactive

## CCOc1ccc2ccccc2c1C(=O)N[C@@H]1C(=O)N2[C@@H]1SC(C)(C)[C@@H]2C(=O)O
[1]
  outcome: inactive
[2]
  Potency: inactive

## O=c1[nH]c(=O)c2[nH]c(=O)[nH]c2[nH]1
[1]
  activity change, negative = cytotoxic: 2.78% [at 9.22 µM]
[2]
  activity change, negative = cytotoxic: -6.34% [at 9.22 µM]

## O=C1Nc2ccc(Cl)cc2[C@@](C#CC2CC2)(C(F)(F)F)O1
[1]
  outcome: inactive
[2]
  Potency: inactive

## N[C@H]1C(O)O[C@H](CO)[C@@H](O)[C@@H]1O (stereo not given in full)
[1]
  outcome: inactive
[2]
  Potency: inactive

## CSc1ccc2c(c1)C(N1CCN(C)CC1)Cc1ccccc1S2 (stereo not given)
[1]
  outcome: inactive
[2]
  Potency: inactive
